Laboratory results reported in the supplement of paper PMC6805474.

tested on: Schistosoma mansoni schistosomula (LE); test: XTT viability relative to DMSO control; higher = more viable (less active); details: 72 h; 10 µM
Experimental: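 XTT/PMS was then added for a further 24 h (72 h total) and A450 was read. % viability = (sample - heat-killed control)/(DMSO control - heat-killed control) x 100, from duplicate wells in two independent experiments.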

| Compound | XTT viability [%] |
| --- | --- |
| Cc1cc(C)cc(COc2ccc3c(C)c(CCC(=O)O)c(=O)oc3c2C)c1 | 79.3 |
| CC(C)(CN)c1nc(-c2ccc(Cl)c(O)c2)c(-c2ccnc(N)n2)[nH]1 | 156 |
| CS(=O)(=O)c1cccc(-c2cnc3[nH]cc(-c4ccc(CCC(=O)O)cc4)c3c2)c1 | 86.9 |
| CCc1nc2ccc(C(=O)NCc3ccc4c(c3)OCO4)cn2c1N(C)Cc1cccs1 | 140 |
| COc1ccc2nc(C)cc(OCC(=O)Nc3ccccc3OC)c2c1 | 108 |
| Cc1nc(-c2cccc(NCc3ccccc3)c2)[nH]c1C | 104 |
| c1csc(-c2cnc3sc(NCC4CCOCC4)nn23)c1 | 95.7 |
| Cc1nnc(NCc2cccc(Cl)c2)c2ccccc12 | 102 |
| O=C(Nc1cccc(-c2ccc(NCCCN3CCCC3)nc2)c1)c1ccccc1 | 67.8 |
| Brc1cncc(-c2cc(NCCCn3ccnc3)nc(-c3ccccc3)n2)c1 | 12.9 |
| CCOc1ccc(-c2nc(CNCCc3ccc(F)cc3)cs2)cc1 | 2.26 |
| Cc1nn2c(=O)c3c([nH]c2c1-c1ccc(Cl)cc1)CCCC3 | 101 |
| CC(C)c1ncc(-c2ccncc2)c([C@H]2CC[C@H](CNC(=O)c3cccnc3)CC2)n1 | 94 |
| COc1ccc(Oc2ccc([C@@H](C)N(C)c3ncc4c(N)nc(N)nc4n3)cc2)cc1 | 4.74 |
| CCc1nc2ccccc2n1CC(O)COc1cc(C)ccc1Cl (stereo not given) | 106 |
| COc1ccc(S(=O)(=O)Nc2ccc(CN3CCN(C(=O)c4cccc(C#N)c4)CC3)cc2)cc1 | 144 |
| c1ccc(Oc2ccc(-c3cc(N4CCOCC4)[nH]n3)cc2)cc1 | 112 |
| N#Cc1nc(-c2ccccc2)oc1S(=O)(=O)c1ccc(Cl)cc1 | -7.61 |
| COc1cc(OC)cc(C(=O)NCC2Cc3cc(Cl)cc(-c4ccncc4)c3O2)c1 (stereo not given) | 153 |
| Nc1ccc(C(=O)Nc2ccc(-c3nc4ccccc4o3)cc2)cc1 | 64.2 |

| Compound | XTT viability [%] |
| --- | --- |
| CN1CCN(c2nccc3nc(-c4ccc(F)c(F)c4)[nH]c23)CC1 | 110 |
| Cc1cc(C)nc(-n2nc(C)cc2Nc2ccccc2)n1 | 55.6 |
| Cc1ccc2[nH]c3c(NCCN(C)C)ncnc3c2c1 | 72.5 |
| CCOC(=O)c1cc(-c2csc(Nc3c(C)cc(C)cc3C)n2)on1 | 95.6 |
| CN(C)c1cc(NC(=O)Nc2ccccc2)c2ccccc2n1 | -13.7 |
| O=C(Nc1cccnc1)c1c(O)c2cccc3c2n(c1=O)CC3 | 118 |
| COc1ccc(C2=NN(C3CCCCCC3)C(=O)C2(C)C)cc1OCCCCOc1ccc(-c2nn[nH]n2)cc1 | 3.51 |
| CCOC(=O)NC(=O)c1ccsc1NC(=O)c1nc2ccccc2s1 | 134 |
| CCN(CC)CCCCCCNc1cc(OC)cc2c(C)ccnc12 | 59.3 |
| Cc1cnc(CCNC(=O)c2cc(-c3ccc(Cl)cc3)cs2)[nH]1 | 79.7 |
| COc1cc(CN2CCC3(C=Cc4ccccc43)CC2)cc2c1OCO2 | 73.9 |
| COc1ccc(Cl)cc1NC(=O)CN(C)C(=O)c1cnn(-c2ccccc2)n1 | 78.4 |
| CCC(C)NC(=O)c1ccc(NC(=O)C2(c3ccccc3)CCCC2)cc1 (stereo not given) | 90.6 |
| O=C(NC1=NCCS1)c1sc2cc(F)ccc2c1Cl | 81 |
| CNC(=O)CNc1nc(-c2ccccn2)nc2scc(-c3ccccc3)c12 | 90 |
| O[C@@H](c1cc(C(F)(F)F)nc2c(C(F)(F)F)cccc12)[C@H]1CCCCN1 | -0.139 |
| O=C(NC1CC1)c1ccc(N2CCOc3ccc(Cl)cc32)s1 | 83.5 |
| COc1ccc(CCN2CCC(NCc3cccc(N(C)C)c3)CC2)cc1 | 98.6 |
| CC(C)(C)C(=O)N(CCCCCCN1C[C@H](O)[C@@H](O)[C@H](O)[C@H]1CO)C1CCCCCC1 | 122 |
| CC(C)(C)OC(=O)N1CCN(c2cc(-c3ccc(Oc4ccccc4)cc3)n[nH]2)CC1 | 66.1 |
